Assay outcomes (PubChem)
In the library only some 1.6% were active in any assay of this set; here they are far more common.
DSG3 Ab inh = blocks pemphigus antibody binding to human desmoglein-3; binding (percent of control), % at 10 µM; hit rate 0.48% among 310,000; P32926; DSG3-coupled beads, scFv-anti-DSG3-GFP binding, flow cytometry; stronger effect = lower value;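 active means binding more than 3 SD below its plate's average and above zero; inconclusive means below that plate limit but binding exactly zero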
Target sequence (P32926 whole entry, looked up): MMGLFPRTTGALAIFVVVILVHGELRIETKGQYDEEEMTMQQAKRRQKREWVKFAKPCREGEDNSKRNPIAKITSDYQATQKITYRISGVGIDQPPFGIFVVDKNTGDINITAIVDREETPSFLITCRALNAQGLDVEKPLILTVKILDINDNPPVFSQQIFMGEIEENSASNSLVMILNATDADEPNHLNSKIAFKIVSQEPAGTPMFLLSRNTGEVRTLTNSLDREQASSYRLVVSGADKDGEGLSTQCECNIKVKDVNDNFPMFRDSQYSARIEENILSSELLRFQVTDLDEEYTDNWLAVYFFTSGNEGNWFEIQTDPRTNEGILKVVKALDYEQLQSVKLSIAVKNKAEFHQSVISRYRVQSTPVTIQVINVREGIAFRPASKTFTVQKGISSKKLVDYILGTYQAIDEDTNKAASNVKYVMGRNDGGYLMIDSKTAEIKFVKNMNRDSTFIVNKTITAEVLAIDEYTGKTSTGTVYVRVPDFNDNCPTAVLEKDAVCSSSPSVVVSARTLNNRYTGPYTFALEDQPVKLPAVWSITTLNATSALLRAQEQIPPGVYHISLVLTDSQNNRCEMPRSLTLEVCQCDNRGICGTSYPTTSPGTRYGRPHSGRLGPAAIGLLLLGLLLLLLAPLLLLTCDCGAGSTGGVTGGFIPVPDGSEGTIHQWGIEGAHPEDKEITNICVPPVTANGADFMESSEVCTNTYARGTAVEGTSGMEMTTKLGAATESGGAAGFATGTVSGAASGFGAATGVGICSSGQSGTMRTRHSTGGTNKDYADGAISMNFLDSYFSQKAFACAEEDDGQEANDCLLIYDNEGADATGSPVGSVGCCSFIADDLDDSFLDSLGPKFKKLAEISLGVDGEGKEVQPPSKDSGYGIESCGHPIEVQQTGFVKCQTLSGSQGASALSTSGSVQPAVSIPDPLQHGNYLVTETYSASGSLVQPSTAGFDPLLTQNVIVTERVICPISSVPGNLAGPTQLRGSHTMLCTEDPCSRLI
VLA-4 inh = inhibition in a human VLA-4 binding assay | P13612 | hit rate 0.2% among 330,000 | VLA-4 expressing cells, ligand binding flow cytometry | inhibition, % (about 7 µM as worked out from the volumes in the protocol); in the data active means inhibition above about 50%
PREPL inhibitor = inhibits the human prolyl oligopeptidase-like enzyme | recombinant PREPL, fluorescence polarization activity-based probe | inhibition, % at 5.96 µM | hit rate 0.68% among 320,000 | AID 2751; in the data active means inhibition above about 43%;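 further: 0% = enzyme with DMSO and 100% = wells lacking enzyme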
GASC-1 inh = inhibitors of human GASC-1 (JMJD2C) demethylase; AID 2099; inhibition, % at 2.35 µM; hit rate 0.069% among 330,000; GST-JMJD2C(1-420) H3K9me3 demethylation, DELFIA europium;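 active means more than half of a compound's replicate wells show inhibition beyond 50%, single wells judged on their own value; inconclusive means some, but no more than half, of replicates pass 50% inhibition; inactive means no replicate passes 50% inhibition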;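 further: signal counts dimethyl H3K9 product captured on neutravidin plate; 0% = median of DMSO wells and 100% = 0.3 times that DMSO median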
GRK2 aptamer HTS = human GRK2 inhibition via aptamer displacement | P25098 | bead flow cytometry, FAM-aptamer displacement from GRK2 | inhibition of aptamer binding, % at 10 µM | hit rate 0.59% among 330,000 | AID 488847;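 active means inhibition of aptamer binding above 40%, roughly 3 SD of noise, on plates passing a quality check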;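 further: median bead fluorescence of bound FAM aptamer so fluorescent compounds give negative values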
VLA-4 allo CP = confirmation of allosteric modulators of human VLA-4 integrin. shares compounds with VLA-4 inh. U937 cells, HUTS-21 LIBS mAb binding, flow cytometry; LDV ligand present at threefold Kd. inhibition, % at 6.7 µM. hit rate 2% among 1,300. AID 2813; in the data active means inhibition above about 40%;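 further: 0% = ligand without compound and 100% = no ligand background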
The depositor's hits bear a star.

`O=C(CCC(=O)Nc1ccc(F)cc1)N/N=C/c1ccncc1` gave DSG3 Ab inh 103.8, VLA-4 inh 56.4*, PREPL inhibitor -5.2, GASC-1 inh -3.0, GRK2 aptamer HTS 1.0 and VLA-4 allo CP 0.0.
`CCOc1ncccc1C(=O)Nc1cccc(-c2nnc3n2CCCCC3)c1` gave DSG3 Ab inh 119.5, VLA-4 inh 68.5*, PREPL inhibitor 3.8, GASC-1 inh 17.8, GRK2 aptamer HTS 2.0 and VLA-4 allo CP 0.3.
CCn1ccnc1CN(C)Cc1cn(C)nc1-c1ccccc1F was read as DSG3 Ab inh 93.1, VLA-4 inh 42.8, PREPL inhibitor 2.4, GASC-1 inh -10.8, GRK2 aptamer HTS 0.0 and VLA-4 allo CP -3.6.
`COc1ccc2sc(-c3ccccc3OC)c(-c3ccc(OCCN4CCOCC4)cc3)c2c1` gave DSG3 Ab inh 100.5, GRK2 aptamer HTS 0.0 and VLA-4 allo CP 1.6.
For O=C(CSc1nnc(Cc2cc(=O)[nH]c(=O)[nH]2)n1-c1ccc(F)cc1)N1CCCCC1 the results were DSG3 Ab inh 109.0, VLA-4 inh 18.0, PREPL inhibitor 12.4, GASC-1 inh 6.4, GRK2 aptamer HTS 0.0 and VLA-4 allo CP 2.4.
For CCCCC1=CC2=CC(=O)C(C)(OC(=O)CC)C(=O)C2=CN1CCN1CCOCC1 (stereo not drawn) the results were VLA-4 inh 19.5, PREPL inhibitor -0.4, GASC-1 inh 6.2 and GRK2 aptamer HTS 0.0.
For O=C(Nc1ccc(F)cc1)NC1(C(=O)NCc2ccco2)CCCCC1 the results were DSG3 Ab inh 99.3, VLA-4 inh 51.9*, PREPL inhibitor -6.3, GASC-1 inh 22.1, GRK2 aptamer HTS 0.0 and VLA-4 allo CP 4.4.
Screening COc1cccc(-n2c(Cc3cc(=O)[nH]c(=O)[nH]3)nnc2SCc2cccnc2)c1 returned DSG3 Ab inh 100.7, VLA-4 inh 41.5, PREPL inhibitor -1.5, GASC-1 inh -6.0 and GRK2 aptamer HTS 0.0.
O=C(NCCCNCc1ccccc1)/C(=N\O)c1ccccc1 was read as DSG3 Ab inh 107.7, VLA-4 inh 4.9, PREPL inhibitor 12.7, GASC-1 inh -7.3 and GRK2 aptamer HTS 0.0.
Screening CC(O)CNc1nc2ccccc2n1CC(=O)NCC(F)(F)F (stereo not drawn) returned DSG3 Ab inh 101.7, VLA-4 inh -5.1, PREPL inhibitor -3.2, GASC-1 inh 1.2 and GRK2 aptamer HTS 1.0.
For CN(CC(=O)NCc1ccccc1F)S(=O)(=O)c1ccc(Cl)cc1 the results were DSG3 Ab inh 108.7, VLA-4 inh 5.6, PREPL inhibitor -4.5, GASC-1 inh 3.6, GRK2 aptamer HTS 0.0 and VLA-4 allo CP 0.7.
For CCN(CC)C(=O)Cn1cc(SCC(=O)NC2CCCCC2)c2ccccc21 the results were DSG3 Ab inh 109.2.
Screening O=C(N/N=C/c1ccc(Cl)c([N+](=O)[O-])c1)c1cc(-c2ccccc2)nc2ccccc12 returned DSG3 Ab inh 83.9, VLA-4 inh 56.4*, PREPL inhibitor -10.1, GASC-1 inh -1.0, GRK2 aptamer HTS 2.0 and VLA-4 allo CP 5.3.
CN1CC(=O)Nc2ccccc2C1=O was read as DSG3 Ab inh 88.6, VLA-4 inh 41.8, PREPL inhibitor 1.6, GASC-1 inh 7.2, GRK2 aptamer HTS 1.0 and VLA-4 allo CP -10.2.
Nc1ncnc2c1nc(Br)n2[C@@H]1O[C@@H]2COP(=O)(O)O[C@H]2[C@H]1O was read as DSG3 Ab inh 93.5, VLA-4 inh 53.6*, PREPL inhibitor -8.3, GASC-1 inh 2.4, GRK2 aptamer HTS 5.0 and VLA-4 allo CP 3.7.
`CCc1cc2c(=O)n3c(nc2s1)-c1[nH]c2ccc(OC)cc2c1CC3` gave DSG3 Ab inh 93.4, VLA-4 inh 44.6, PREPL inhibitor 6.7, GASC-1 inh 0.3, GRK2 aptamer HTS 1.0 and VLA-4 allo CP -8.5.
`O=C(/C=C/c1ccc(OC(F)F)cc1)OCC(=O)N1CCc2ccccc21` gave DSG3 Ab inh 95.8, VLA-4 inh -0.7, PREPL inhibitor 3.4, GASC-1 inh -0.4 and GRK2 aptamer HTS 2.0.
`CCC(=O)Nc1ccc2ccccc2c1` gave DSG3 Ab inh 104.3, VLA-4 inh 45.4, PREPL inhibitor -10.5, GASC-1 inh -1.3, GRK2 aptamer HTS 0.0 and VLA-4 allo CP 3.7.
For C=CCn1c(-c2sc3nc(C)cc(C)c3c2N)n[nH]c1=S the results were DSG3 Ab inh 100.2, VLA-4 inh 3.1, PREPL inhibitor 10.0, GASC-1 inh 10.3 and GRK2 aptamer HTS 0.0.
Screening CN1CC(=O)Nc2ccc(Br)cc2C1=O returned DSG3 Ab inh 59.3, VLA-4 inh 52.2*, PREPL inhibitor 0.4, GASC-1 inh -19.0, GRK2 aptamer HTS 1.0 and VLA-4 allo CP 2.1.
For CCCCOCCCNC(=O)CN1C(=O)c2ccccc2C1=O the results were DSG3 Ab inh 100.3, VLA-4 inh 0.8, PREPL inhibitor 8.0, GASC-1 inh 6.6 and GRK2 aptamer HTS 0.0.
COc1ccc(OC)c(CCNC(=O)c2ccc3c(=O)[nH]c4c(C(=O)NC(C)C)sc(=S)n4c3c2)c1 was read as DSG3 Ab inh 97.5, VLA-4 inh 2.7, PREPL inhibitor 26.9, GASC-1 inh -11.9 and GRK2 aptamer HTS 0.0.
Cc1c(Cl)ccc2sc(NC(=O)c3ccco3)nc12 was read as DSG3 Ab inh 102.2, VLA-4 inh 53.5*, PREPL inhibitor -56.2, GASC-1 inh 19.7, GRK2 aptamer HTS 0.0 and VLA-4 allo CP 2.0.
COC(=O)Cc1c(O)ccn(Cc2ccc3c(c2)OCO3)c1=O was read as DSG3 Ab inh 102.1, VLA-4 inh -7.1, PREPL inhibitor 3.0, GASC-1 inh -19.8 and GRK2 aptamer HTS 0.0.
Screening COc1ccccc1-c1nc(SCC(=O)N2CCOCC2)n[nH]1 returned DSG3 Ab inh 97.6, VLA-4 inh 10.1, PREPL inhibitor -3.0, GASC-1 inh -1.5 and GRK2 aptamer HTS 0.0.
For CCCCN(CC)Cc1c(O)ccc2c3c(c(=O)oc12)CCC3 the results were DSG3 Ab inh 103.6, VLA-4 inh inactive, PREPL inhibitor -5.8, GASC-1 inh -2.6 and GRK2 aptamer HTS 0.0.
`Cc1ccc(S(=O)(=O)N2CCCCC2CCNC(=O)C(=O)NCc2ccccc2C)cc1` (stereo not drawn) gave DSG3 Ab inh 100.8, VLA-4 inh -1.9, PREPL inhibitor 0.5, GASC-1 inh -2.8 and GRK2 aptamer HTS 5.0.
`COc1cc(OC)c(C(=O)OC(C)C(=O)Nc2cccc(C(F)(F)F)c2)cc1OC` (stereo not drawn) gave DSG3 Ab inh 108.8, VLA-4 inh -14.5, PREPL inhibitor 14.8, GASC-1 inh -2.4, GRK2 aptamer HTS 0.0 and VLA-4 allo CP 10.4.
COc1ccccc1-n1cnnc1SCc1csc(-c2ccccc2)n1 was read as DSG3 Ab inh 108.8, VLA-4 inh 95.2*, PREPL inhibitor 8.3, GASC-1 inh 1.6, GRK2 aptamer HTS 4.0 and VLA-4 allo CP -7.7.
O=C(NC1CCOc2ccccc21)c1ccc(=O)[nH]c1 (stereo not drawn) was read as DSG3 Ab inh inconclusive, VLA-4 inh 39.1, PREPL inhibitor -2.5, GASC-1 inh 25.6 and GRK2 aptamer HTS 2.0.
